Source: PubChem BioAssay (NCI)
The panel holds about 83,000 compounds, 20% with a hit somewhere; the sample as a whole holds those more often.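 Treatment: one concentration, 48 hours, 96-well format. Scoring: percent growth, with anything below 10 considered active.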 Calls of active or inactive are those of the source.

What follows are compounds tested on OVCAR-5 ovarian (assay: NCI-60 one-dose screen, 48 h (100 = growth as untreated, 0 = no growth, -100 = all killed)). Settings: 10 µM unless noted.

Row | SMILES | growth
1 | Cc1ccc(C(=O)Nc2ccc(-n3ccnc3)c(C(F)(F)F)c2)cc1C#Cc1cnc2cccnn12 | 39.8% (inactive)
2 | N/C(=N\c1nc2ccccc2s1)NC(=O)Nc1ccccc1F | 31.4% (inactive)
3 | Cc1nc2sccn2c1-c1nnc(SCC(C)C)o1 | 90.5% (inactive)
4 | O=[N+]([O-])c1cccc(-c2nnc3c(/C=C/c4ccc(F)cc4)nc4ccccc4n23)c1 | 108% (inactive)
5 | C=CC(=O)N1CCN(c2ccc3nc4c(nc3c2C(F)(F)F)C(=O)c2ncccc2C4=O)CC1 | 2.97% (active)
6 | CN1CCN(CCS(=O)(=O)Nc2cc(-c3ccc4ncnc(Nc5ccc(F)c(Cl)c5)c4c3)cnc2Cl)CC1 | 16% (inactive)
7 | COc1ccc(N=Nc2c(N)nn3c(-c4ccc(F)cc4)ccnc23)cc1 | 80% (inactive)
8 | O=C(N/N=C/c1c[nH]c2ccccc12)Nc1ccc(F)c(Cl)c1 | 60.1% (inactive)
9 | N#CCc1nnc(NC(=O)c2ccc(-n3c(=O)[nH]c4ccccc4c3=O)cc2)s1 | 96.7% (inactive)
10 | CCOc1ccc(-c2cc(-c3cc(C(C)C)c(O)cc3C)nn2-c2ccc(S(N)(=O)=O)cc2)cc1 | 53% (inactive)
11 | CN1CCN(c2ccc3c4c(cccc24)C(=O)N(c2cccc(-c4nn(-c5ccccc5)cc4-c4nc5ccccc5s4)c2)C3=O)CC1 | 122% (inactive)
12 | O=C(Cn1c(-c2ccccc2)nc2ccccc21)N=Nc1c(O)[nH]c2ccc(Cl)cc12 | 18.5% (inactive)
13 | CCc1ccc(SC2c3cc(OC)ccc3Oc3nc(N)c(C#N)c(N)c32)cc1 (stereo unspecified) | -4.3% (active)
14 | CN(C)C(=O)c1cc(-c2ccc3ncnc(N4CCc5cc(F)c(Cl)cc54)c3c2)cnc1N | -15% (active)
15 | CN1C(=O)C2(C(C#N)=C(c3ccc(Cl)cc3)Nc3c2c(-c2ccccc2)nn3-c2ccccc2)c2ccccc21 (stereo unspecified) | 96% (inactive)
16 | Cc1ccc2c(c1)/C(=C/C(=O)c1cc3ccccc3oc1=O)C(=O)N2 | 77.4% (inactive)
17 | N#CC1=C(c2cccs2)Nc2c(c(-c3ccccc3)nn2-c2ccccc2)C12C(=O)Nc1ccc(Cl)cc12 (stereo unspecified) | 5.03% (active)
18 | O=C(NC(=S)N1CCN(c2ncnc3c2cnn3-c2ccccc2)CC1)c1ccc(Br)cc1 | 81.8% (inactive)
19 | Nc1nnc(-c2cncc(Br)c2)c(-c2c[nH]c3ccc(Cl)cc23)n1 | 94.2% (inactive)

Row | SMILES | growth
20 | COc1ccc(C2=NN(C(=O)[C@H]3[C@@H](c4ccco4)c4sc(=O)[nH]c4S[C@@H]3C)C(c3ccc4ccccc4c3)C2)cc1 (stereo partly specified) | 42.9% (inactive)
21 | CCOc1ccc2[nH]c(=O)c(C(c3nnnn3CC3CCCO3)N3CCN(Cc4ccccc4)CC3)cc2c1 (stereo unspecified) | 97% (inactive)
22 | FC(F)(F)c1cc2c(Cl)ncnc2n1CCC1CCOCC1 | 102% (inactive)
23 | COc1cc(/C=C/C(=O)c2cnn(-c3cc(=O)[nH]c4ccc(C)cc34)c2C)cc(OC)c1OC | -37.3% (active)
24 | O=C(N/N=C/c1c[nH]c2ccccc12)Nc1ccccc1Cl | 23.1% (inactive)
25 | Nc1nn2c(-c3cc4ccccc4oc3=O)ccnc2c1N=Nc1ccccc1 | 82.3% (inactive)
26 | Cc1ccc(C(=O)Nc2cc(-c3ccncc3)cc(C(F)(F)F)c2)cc1C#Cc1cnc2cccnn12 | 53.5% (inactive)
27 | COc1ccc(C(=O)/C=C/c2ccc3c(c2)OCCO3)cc1S(N)(=O)=O | 105% (inactive)
28 | FC(F)(F)c1cc2c(Cl)ncnc2n1CCN1CCCCC1 | 95% (inactive)
29 | COc1ccc2[nH]cc(-c3cc4nc(-c5cn(C)c6ncccc56)cc(N)n4n3)c2c1 | -17.6% (active)
30 | Nc1nc(-c2ccccc2)c(N=Nc2ccc(Cl)cc2Cl)s1 | -61.9% (active)
31 | COc1ccc(NC(=O)Cn2c(/C=C/c3ccc([N+](=O)[O-])cc3)nc3ccccc3c2=O)cc1 | 76.4% (inactive)
32 | C[C@@H]1[C@H]2C[C@@H](C[C@H]1NCc1nc3ccccc3n1C1CCCCCC1)C2(C)C | 85.9% (inactive)
33 | COc1ccc(NC(=O)Cn2c(/C=C/c3cccc(Br)c3)nc3ccccc3c2=O)cc1 | 47.6% (inactive)
34 | Cc1ccc(-c2cc(C(=O)N=Nc3c(O)[nH]c4ccc(F)cc34)c3ccccc3n2)cc1 | 70% (inactive)
35 | CCOC(=O)c1ccc(NC(=S)NC(=O)c2ccc(NC(=O)C(C)C)cc2OC)cc1 | 90.1% (inactive)
36 | CCCSc1nnc(-c2c(C)nc3sccn23)o1 | 85.9% (inactive)
37 | Cc1ccc(N=Nc2c(N)nn3c(-c4cc5ccccc5oc4=O)ccnc23)cc1 | 54.6% (inactive)
38 | O=C(N/N=C/c1ccc(Cl)o1)c1[nH]c2ccc(Br)cc2c1-c1ccccc1 | -24.9% (active)

The compounds below were run on OVCAR-4 ovarian in the same assay as above. Settings: 10 µM unless noted.

Row | SMILES | growth
39 | Cc1ccc(C(=O)Nc2ccc(-n3ccnc3)c(C(F)(F)F)c2)cc1C#Cc1cnc2cccnn12 | 13.6% (inactive)
40 | N/C(=N\c1nc2ccccc2s1)NC(=O)Nc1ccccc1F | 49.6% (inactive)
41 | Cc1nc2sccn2c1-c1nnc(SCC(C)C)o1 | 86% (inactive)
42 | O=[N+]([O-])c1cccc(-c2nnc3c(/C=C/c4ccc(F)cc4)nc4ccccc4n23)c1 | 73.7% (inactive)
43 | C=CC(=O)N1CCN(c2ccc3nc4c(nc3c2C(F)(F)F)C(=O)c2ncccc2C4=O)CC1 | -96.4% (active)
44 | CN1CCN(CCS(=O)(=O)Nc2cc(-c3ccc4ncnc(Nc5ccc(F)c(Cl)c5)c4c3)cnc2Cl)CC1 | 32.3% (inactive)
45 | COc1ccc(N=Nc2c(N)nn3c(-c4ccc(F)cc4)ccnc23)cc1 | 26.1% (inactive)
46 | O=C(N/N=C/c1c[nH]c2ccccc12)Nc1ccc(F)c(Cl)c1 | 52.8% (inactive)
47 | N#CCc1nnc(NC(=O)c2ccc(-n3c(=O)[nH]c4ccccc4c3=O)cc2)s1 | 106% (inactive)
48 | CCOc1ccc(-c2cc(-c3cc(C(C)C)c(O)cc3C)nn2-c2ccc(S(N)(=O)=O)cc2)cc1 | 29.6% (inactive)
49 | CN1CCN(c2ccc3c4c(cccc24)C(=O)N(c2cccc(-c4nn(-c5ccccc5)cc4-c4nc5ccccc5s4)c2)C3=O)CC1 | 103% (inactive)
50 | O=C(Cn1c(-c2ccccc2)nc2ccccc21)N=Nc1c(O)[nH]c2ccc(Cl)cc12 | -44.4% (active)
51 | CCc1ccc(SC2c3cc(OC)ccc3Oc3nc(N)c(C#N)c(N)c32)cc1 (stereo unspecified) | -13.3% (active)
52 | CN(C)C(=O)c1cc(-c2ccc3ncnc(N4CCc5cc(F)c(Cl)cc54)c3c2)cnc1N | -17.5% (active)
53 | CN1C(=O)C2(C(C#N)=C(c3ccc(Cl)cc3)Nc3c2c(-c2ccccc2)nn3-c2ccccc2)c2ccccc21 (stereo unspecified) | 96.1% (inactive)
54 | Cc1ccc2c(c1)/C(=C/C(=O)c1cc3ccccc3oc1=O)C(=O)N2 | 53.9% (inactive)
55 | N#CC1=C(c2cccs2)Nc2c(c(-c3ccccc3)nn2-c2ccccc2)C12C(=O)Nc1ccc(Cl)cc12 (stereo unspecified) | 27.2% (inactive)
56 | O=C(NC(=S)N1CCN(c2ncnc3c2cnn3-c2ccccc2)CC1)c1ccc(Br)cc1 | 41.9% (inactive)
57 | Nc1nnc(-c2cncc(Br)c2)c(-c2c[nH]c3ccc(Cl)cc23)n1 | 56.2% (inactive)

Row | SMILES | growth
58 | COc1ccc(C2=NN(C(=O)[C@H]3[C@@H](c4ccco4)c4sc(=O)[nH]c4S[C@@H]3C)C(c3ccc4ccccc4c3)C2)cc1 (stereo partly specified) | 49.2% (inactive)
59 | CCOc1ccc2[nH]c(=O)c(C(c3nnnn3CC3CCCO3)N3CCN(Cc4ccccc4)CC3)cc2c1 (stereo unspecified) | 94.9% (inactive)
60 | FC(F)(F)c1cc2c(Cl)ncnc2n1CCC1CCOCC1 | -16.5% (active)
61 | COc1cc(/C=C/C(=O)c2cnn(-c3cc(=O)[nH]c4ccc(C)cc34)c2C)cc(OC)c1OC | 39.3% (inactive)
62 | O=C(N/N=C/c1c[nH]c2ccccc12)Nc1ccccc1Cl | 53.9% (inactive)
63 | Nc1nn2c(-c3cc4ccccc4oc3=O)ccnc2c1N=Nc1ccccc1 | 96.6% (inactive)
64 | Cc1ccc(C(=O)Nc2cc(-c3ccncc3)cc(C(F)(F)F)c2)cc1C#Cc1cnc2cccnn12 | 63.5% (inactive)
65 | COc1ccc(C(=O)/C=C/c2ccc3c(c2)OCCO3)cc1S(N)(=O)=O | 83.3% (inactive)
66 | FC(F)(F)c1cc2c(Cl)ncnc2n1CCN1CCCCC1 | 13.5% (inactive)
67 | COc1ccc2[nH]cc(-c3cc4nc(-c5cn(C)c6ncccc56)cc(N)n4n3)c2c1 | -26.4% (active)
68 | Nc1nc(-c2ccccc2)c(N=Nc2ccc(Cl)cc2Cl)s1 | -2.75% (active)
69 | COc1ccc(NC(=O)Cn2c(/C=C/c3ccc([N+](=O)[O-])cc3)nc3ccccc3c2=O)cc1 | 16.4% (inactive)
70 | C[C@@H]1[C@H]2C[C@@H](C[C@H]1NCc1nc3ccccc3n1C1CCCCCC1)C2(C)C | 72.4% (inactive)
71 | COc1ccc(NC(=O)Cn2c(/C=C/c3cccc(Br)c3)nc3ccccc3c2=O)cc1 | -45.7% (active)
72 | Cc1ccc(-c2cc(C(=O)N=Nc3c(O)[nH]c4ccc(F)cc34)c3ccccc3n2)cc1 | 1.07% (active)
73 | CCOC(=O)c1ccc(NC(=S)NC(=O)c2ccc(NC(=O)C(C)C)cc2OC)cc1 | 27.2% (inactive)
74 | CCCSc1nnc(-c2c(C)nc3sccn23)o1 | 71.9% (inactive)
75 | Cc1ccc(N=Nc2c(N)nn3c(-c4cc5ccccc5oc4=O)ccnc23)cc1 | 77.9% (inactive)
76 | O=C(N/N=C/c1ccc(Cl)o1)c1[nH]c2ccc(Br)cc2c1-c1ccccc1 | -22.3% (active)
